Structures are written as SMILES. The whole screen tested about 48,000 compounds, of which about 13,000 (27%) showed an effect of 50% or more. This is one part of the list.

Here are results for 66 compounds from ChEMBL document CHEMBL3988442, “University of Dundee, Small-Polar-MMV Screening Library” (2021).

The assay relates to Wolbachia pipientis. As to the kind of experiment: Anti-Wolbachia Cell-Based Screen. Type of assay: functional. As to conditions: 5 µM. Details: scale not given: in the data most compounds retested in dose-response had high values.
As to `Cc1nn(C)cc1-c1ccnc(N(C)Cc2noc(C(C)C)n2)n1`, the “Percent Effect” value is 1.029%.

As to `O=C(Nc1cnn(-c2ccccc2Cl)c1)N[C@@H]1C=C[C@H](CO)C1`, the “Percent Effect” value is -14.17%.

Take `O=C1CN(Cc2cnc3c(-c4ccccc4)cnn3c2)CCCN1`: the “Percent Effect” value is reported as -7.334%.

For the compound `COc1ccc([C@@H]2C[C@H](NC(C)=O)C[C@H](CCc3ccccc3)O2)cn1`, the “Percent Effect” value is listed as 7.698%.

As to `CN(C(=O)c1cccc(NCC(=O)O)c1)C(C1CC1)C1CC1`, the “Percent Effect” value is reported as 109.4%.

As for `COCCC(=O)N1CCn2cc(CN3CCN(C)CC3)nc2C1.O=C(O)C(F)(F)F.O=C(O)C(F)(F)F`, the “Percent Effect” value came out at -0.4638%.

As to `CC(=O)Nc1ccc2nc(-c3nccn3C[C@@H]3CCCO3)ccc2c1`, the “Percent Effect” value is on record as -0.02427%.

With `O=C(NCCNc1ccc(C(F)(F)F)cn1)c1cncc(Br)c1`, the “Percent Effect” value was 0.7864%.

Take `COc1cc2c(cc1OC)CN(C(=O)Cn1nc(C)cc1C)CC2`: the “Percent Effect” value was determined as 1.135%.

With `CCc1nnc(CN(C)C[C@@H]2CCCN3CCCC[C@H]23)o1`, the “Percent Effect” value was -11.52%.

Consider `CCOCC1CN(S(=O)(=O)C2CC2)Cc2ncn(CC3CC3)c21` (stereo unspecified), for which the “Percent Effect” value worked out at 93.99%.

In the case of `COCCc1noc(CN2CCc3nn(C(C)C)c(=O)cc3C2)n1`, the “Percent Effect” value is reported as 0.5745%.

Turning to `Cc1ccc(C)c(CSc2nnc(C(N)Cc3ccccc3)o2)c1.Cl` (stereo unspecified), the “Percent Effect” value worked out at 112.4%.

Regarding `Cc1ccc(CN(Cc2cccnc2)C2CC(C)(C)NC(C)(C)C2)s1.O=C(O)CC(O)(CC(=O)O)C(=O)O`, the “Percent Effect” value is reported as 9.465%.

For `CC(C)N1c2sc(-c3ccccc3)nc2CC1C(=O)NCCCO` (stereo unspecified), the “Percent Effect” value is listed as 3.342%.

`CCNC(=O)N1CCC(c2ccccc2)C1` (stereo unspecified): the “Percent Effect” value is recorded as 124.1%.

For `Cc1ccc(-c2nc(CN3CCOC(Cn4cccn4)C3)cs2)o1` (stereo unspecified), the “Percent Effect” value is on record as -10.9%.

For the compound `Cc1ccccc1CN1CCNC(=O)C1CC(=O)NCC1CCCCC1` (stereo unspecified), the “Percent Effect” value is 13.06%.

For `Cc1cnn(C2CN(Cc3nc(-c4ccccc4C)no3)C2)c1`, the “Percent Effect” value came out at 81.63%.

`N#Cc1ccnc(N2CCN(CC(O)c3ccc(F)cc3)CC2)c1` (stereo unspecified): the “Percent Effect” value was -11.77%.

Consider `Cc1cccc(Oc2ccccc2CNC(=O)C2CCC(=O)NC2)c1` (stereo unspecified), for which the “Percent Effect” value is reported as 96.69%.

As for `COc1c(C2CCCN2C(=O)CCNc2ncccn2)c(C)nn1C` (stereo unspecified), the “Percent Effect” value is listed as 119.8%.

Take `CN(C)C(=O)c1ccc(OC2CCOCC2)cc1`: the “Percent Effect” value is given as 14.67%.

In the case of `Cn1ccnc1SCCNC1CCN(c2ncccn2)CC1`, the “Percent Effect” value was 12.3%.

Consider `CCCS(=O)(=O)N1CCN(c2ccnc(N3CCCC3)n2)CC1`, for which the “Percent Effect” value was found to be 2.468%.

In the case of `CCc1nc(CN2CCOC(CNc3cccnn3)C2)cs1` (stereo unspecified), the “Percent Effect” value was found to be 75.15%.

For `CC1(C)CNC(=O)c2nc(CCN3CCC(C(N)=O)CC3)[nH]c2C1`, the “Percent Effect” value is -47.56%.

As for `Cc1cccc(CNC(Cn2cncn2)c2ccccc2)c1C` (stereo unspecified), the “Percent Effect” value is -43.08%.

As for `COc1cccc(N2CCC(CNC(=O)NCc3ccco3)C2)c1` (stereo unspecified), the “Percent Effect” value is on record as 2.217%.

As for `Cc1cc(C(=O)N2CCC3(CC2)CN(CCN(C)C)C(=O)O3)nc(C)n1`, the “Percent Effect” value is recorded as -4.106%.

Take `O=C(NCCN1CCCC1)c1cc2c(s1)CCN2c1ncccn1`: the “Percent Effect” value was found to be 97.7%.

Turning to `CC(=O)NCCCSC1CCCN(c2ccccc2Cl)C1=O` (stereo unspecified), the “Percent Effect” value was 1.649%.

Take `Cc1cnn(C2CN(Cc3nc(C(C)(C)C)no3)C2)c1`: the “Percent Effect” value is given as -1.752%.

For `O=C1N(CC2CCC2)CCCC12CCN(S(=O)(=O)c1cccnc1)C2` (stereo unspecified), the “Percent Effect” value worked out at 16.59%.

Consider `COCC(=O)N1CCCC1c1nccnc1Nc1nc(C)cs1` (stereo unspecified), for which the “Percent Effect” value came to 111.3%.

In the case of `CCC(C)NC(=O)CCc1ccnc2ccccc12` (stereo unspecified), the “Percent Effect” value worked out at 0.4358%.

For the compound `CSCCCNC(=O)C1CCC(=O)N(C2CCCC2)C1` (stereo unspecified), the “Percent Effect” value is given as -0.8236%.

In the case of `O=c1n(CC2CC2)nc(C2CCNCC2)n1Cc1ccccc1`, the “Percent Effect” value is on record as 0.2019%.

As for `COc1ccc(NC(=O)CCC2CCCN(S(=O)(=O)C3CC3)C2)cc1Cl` (stereo unspecified), the “Percent Effect” value stood at 5.788%.

As for `Cc1cnn(CC2CCCN2CC(=O)Nc2cc(C)on2)c1` (stereo unspecified), the “Percent Effect” value is 104.6%.

In the case of `O=C(O)C(F)(F)F.c1cc(CN2C[C@H](OCC3CCOCC3)[C@H]3COC[C@H]32)cs1`, the “Percent Effect” value was 93.96%.

Take `CCN(Cc1ccoc1)C(=O)NC1CCN(CC=C(C)C)CC1`: the “Percent Effect” value was -3.465%.

Consider `CN(Cc1ccsc1)C(=O)c1n[nH]c(N)c1-c1ccccc1`, for which the “Percent Effect” value is given as 96.05%.

For the compound `Cc1noc(OCCOc2cccc(C#N)c2)n1`, the “Percent Effect” value is 0.996%.

As for `COc1cc(Cl)c(NC(=O)NCCn2cccc2)cc1OC`, the “Percent Effect” value is -6.144%.

Regarding `COCc1nc(C(=O)NS(=O)(=O)c2cc(F)ccc2F)cs1`, the “Percent Effect” value turned out to be 4.131%.

Consider `Cc1csc(CN2CCC(C(=O)O)(n3ccc(-c4ccco4)n3)CC2)n1`, for which the “Percent Effect” value is listed as 105%.

As to `COCC1CN(C(=O)CC2=CCCCC2)Cc2nnn(CC3CC3)c21` (stereo unspecified), the “Percent Effect” value is reported as 25.21%.

Regarding `CC(C)NC(=O)c1nc2c(s1)CCCN2c1ccccc1`, the “Percent Effect” value was 7.229%.

As for `COC(=O)c1cccc(C(=O)N2CCN(c3cc(Cl)ccc3C)CC2)n1`, the “Percent Effect” value came out at 103.9%.

Take `CN(C)C(=O)CN1CCC2(CCCN(Cc3cccs3)C2)C1=O.O=C(O)C(F)(F)F` (stereo unspecified): the “Percent Effect” value is -0.327%.

For `Cc1n[nH]c(C)c1NC(=O)CN1CCOC(Cn2cccn2)C1` (stereo unspecified), the “Percent Effect” value turned out to be 4.084%.

As for `COCCC(=O)N1CCc2c(CNc3ncccn3)cncc2C1.Cl`, the “Percent Effect” value is -6.28%.

For the compound `Cn1c(CN2CCCC(Cn3cc(CCO)nn3)C2)cc2ccccc21` (stereo unspecified), the “Percent Effect” value is -3.517%.

`CCOC(=O)COc1cccc(NC(=O)C2COCCO2)c1` (stereo unspecified): the “Percent Effect” value is reported as -0.4507%.

In the case of `CN(C)C1Cc2ccccc2N(S(=O)(=O)c2cccc(C#N)c2)C1` (stereo unspecified), the “Percent Effect” value is on record as -17.15%.

Regarding `Cc1cccc(=O)n1CCCNc1nc(N(C)C)nc2c1CCNC2`, the “Percent Effect” value amounted to 32.54%.

Regarding `O=C(O)C(F)(F)F.c1cncc(N2CCC3(CCCN(c4ccncc4)C3)CC2)c1`, the “Percent Effect” value is listed as 92.43%.

With `O=C(NCc1nnc2n1CCCC2)c1ccc(C2CCCO2)s1` (stereo unspecified), the “Percent Effect” value is reported as 101.2%.

As for `COc1coc(CN2CCCC3(CCC(=O)N(C4CC4)C3)C2)cc1=O` (stereo unspecified), the “Percent Effect” value is reported as 7.748%.

With `COCCN1CCN(Cc2nnc(-c3occc3C)o2)CC1`, the “Percent Effect” value is on record as 0.1537%.

As for `O=C(NC1CCN(c2ncccn2)CC1)c1cc2c([nH]c1=O)CCC2`, the “Percent Effect” value was 7.428%.

`O=C(O)C(F)(F)F.O=C(O)C(F)(F)F.c1cncc(CN2CCOC(c3ncn4c(C5CC5)cccc34)C2)c1` (stereo unspecified): the “Percent Effect” value worked out at -19.22%.

As to `CC(C)c1nc(CN(C)C(=O)CNS(=O)(=O)c2cccs2)cs1`, the “Percent Effect” value is reported as -16.12%.

`O=C(c1ncoc1C1CCCO1)N1CC2(CCCC2)c2ccccc21` (stereo unspecified): the “Percent Effect” value was -7.876%.

For the compound `COc1ccccc1CNC(C)c1ccc(-n2ccnc2)cc1.Cl` (stereo unspecified), the “Percent Effect” value is 2.759%.
